PubChem BioAssay (NCATS)
Records with an inconclusive call do not appear. Activity calls are given as the source filed them. Unless noted, calls come from the whole dose curve; as a rule, active = well fitted curve in the direction sought with a large enough effect; inconclusive = small, poorly fitted or top-dose-only effect, or another doubt; inactive = no such curve, though single readings can be large; an effect the other way counts as inactive or inconclusive.

Assays:
[1] = molecular target: Lysosomal acid glucosylceramidase (Homo sapiens) (UniProt P04062); assay: Glucocerebrosidase-p2 (AID 348; in the data active = potency below about 10 µM; note: potency is the fitted concentration of half-maximal effect); conditions: purified GBA, blue fluorogenic substrate, 40 min
Method in brief: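 Compounds titrated from 0.6 nM upwards against 0.2 nM enzyme in pH 5.9 citric acid/KH2PO4, taurocholate, tween-20; blue fluorogenic substrate 80 uM, 40 min room temperature, stopped and read Ex 365/Em 440 for AC50.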

[2] = AP1 Signaling Pathway (AID 357; active = well fitted curve in either direction with a large enough effect, not every such curve was filed as active;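 note: ME-180 reporter cells stimulated with EGF at its EC50 level; % is set by controls: 0 for no effect and ±100 for the full control effect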); conditions: ME-180 AP-1-bla reporter, EGF-induced, beta-lactamase ratio, 5 h; at 7.69 µM (top of the series) unless noted
Method in brief: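 Titration-series screen for positive or negative modulators of EC50 EGF-induced signaling in ME-180 cells carrying an AP-1-driven beta-lactamase reporter. After 5 hours at 37 degrees Celsius, CCF4 460nm/530nm emission ratio gave %Activity; AC50 values derived.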

[3] = molecular target: Cytochrome P450 1A2 (Homo sapiens) (UniProt P05177); assay: p450-cyp1a2 (AID 410; calls by dose curve; note: potency is the fitted concentration of half-maximal effect)
Method in brief: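 20nM CYP1A2 with 100uM Luciferin-ME (at Km) in 100mM KPO4; compound preincubated 10 min, NADPH regeneration added, 60 min at room temperature. Luciferin quantified by luminescence after detection reagent; normalized to 57 uM furafylline.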

[4] = NFAT Signaling Pathway (AID 444; active = well fitted curve in either direction with a large enough effect, not every such curve was filed as active;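 note: carbachol stimulus at about its EC50 of 1 µM final; % is set by controls: 0 for no effect and ±100 for the full control effect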); conditions: Jurkat NFAT-bla M1, carbachol, beta-lactamase ratio, 5 h; at 7.69 µM (top of the series) unless noted
Method in brief: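 Read-out: CCF4 FRET ratio (460 nm/530 nm) after 1 h RT dye loading, used for %activity and AC50 from titration series. Cells: Jurkat NFAT-β-lactamase/M1 line, treated with compound plus 1 uM carbachol for 5 h, 37 °C.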

[5] = Stat Signaling Pathway (AID 446; active = well fitted curve in either direction with a large enough effect, not every such curve was filed as active;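 note: ME-180 cervical cancer cells given 40 pM IL-6 alongside compound; SIE-controlled beta-lactamase reporter measured as 460/530 nm FRET emission ratio; % is set by controls: 0 for no effect and ±100 for the full control effect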); conditions: ME-180 SIE beta-lactamase reporter, IL-6 stimulated, 5 h; at 7.69 µM (top of the series) unless noted
Method in brief: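 ME-180 cells carrying a SIE-driven beta-lactamase reporter are stimulated with 40 pM IL-6 for 5 h at 37C in the presence of compound. The 460/530 nm FRET substrate ratio is read after 2.5 h at RT. Data are normalised to 300 pM IL-6 and to 125 nM JAK inhibitor controls.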

[6] = molecular target: Glucocorticoid receptor (Homo sapiens) (UniProt P04150); assay: GR-EFC Redistribution (AID 451; calls by dose curve; note: potency is the fitted concentration of half-maximal effect); conditions: CHO-K1 GR-EFC translocation, beta-gal luminescence, 2 h
Method in brief: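 Translocation of GR-ED fusion to nuclear EA restores b-gal, read by luminescence after 1 h room-temperature detection. Engineered CHO-K1 biosensor cells, 1,000/well, exposed 2 h at 37 C to titrations up to 46 uM final.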

[7] = molecular target: Cytochrome P450 3A4 (Homo sapiens) (UniProt P08684); assay: qHTS Assay for Activators of Cytochrome P450 3A4 (AID 885); note: nearly all actives have a fitted effect of over 65% in size
Method in brief: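 Human CYP3A4 (20 nM) with Luciferin-PPXE at 25 uM (its KM) in 200 mM KPO4; 10 min compound preincubation, then NADPH regeneration and 60 min reaction at RT. Luciferin read by luminescence; normalized to 57 uM ketoconazole full inhibition.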

[8] = Primary qHTS for small molecule stabilizers of the endoplasmic reticulum resident proteome: Secreted ER Calcium Modulated Protein (SERCaMP) assay (AID 1508630); note: % is set by controls: 0 for no effect and ±100 for the full control effect
Method in brief: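 GLuc-SERCaMP-expressing SH-SY5Y cells, pretreated 16 h with compound, are challenged with thapsigargin to empty ER calcium stores; after 4 h, coelenterazine is added directly to the medium and luminescence is imaged.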

[9] = molecular target: Rap guanine nucleotide exchange factor 3 (Homo sapiens) (UniProt O95398); assay: Confirmatory qHTS for antagonist of cAMP-regulated guanine nucleotide exchange factor 3 (EPAC1) (AID 1645880);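 note: plate controls were DMSO only for no effect and full effect of the ATA control for full effect; nearly all actives have a fitted effect of over 55% in size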
Method in brief: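 Nucleotide exchange uses 100 nM EPAC1, 250 nM RAP1B-BODIPY-GDP and 50 uM GDP, with compounds in a concentration-titration series. After 5 min at room temperature, fluorescence (480 nm ex/540 nm em) is read every 5 min for 30 min. Data are normalized to control ATA and DMSO.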

[10] = molecular target: Rap guanine nucleotide exchange factor 3 (Homo sapiens) (UniProt O95398); assay: Confirmatory qHTS for agonist of cAMP-regulated guanine nucleotide exchange factor 3 (EPAC1) (AID 1645881);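 note: EPAC1 catalysed release of BODIPY-GDP from Rap1B seen as fluorescence loss; 100% = effect of cAMP agonist control; nearly all actives have a fitted effect of over 75% in size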
[11] = molecular target: Rap guanine nucleotide exchange factor 4 (Homo sapiens) (UniProt Q8WZA2); assay: Confirmatory qHTS for agonist of cAMP-regulated guanine nucleotide exchange factor 4 (EPAC2) (AID 1645884);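 note: nucleotide exchange releases bodipy-GDP from Rap1 and this lowers its fluorescence; % is set by controls: 0 for no effect and ±100 for the full control effect; nearly all actives have a fitted effect of over 65% in size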
[12] = molecular target: Rap guanine nucleotide exchange factor 4 (Homo sapiens) (UniProt Q8WZA2); assay: Confirmatory qHTS for antagonist of cAMP-regulated guanine nucleotide exchange factor 4 (EPAC2) (AID 1645885); note: % is set by controls: 0 for no effect and ±100 for the full control effect; nearly all actives have a fitted effect of over 25% in size
[13] = molecular target: Cytochrome P450 3A4 (Homo sapiens) (UniProt P08684); assay: qHTS Assay for Inhibitors and Substrates of Cytochrome P450 3A4 (AID 884); note: potency is the fitted concentration of half-maximal effect; nearly all actives have a fitted effect of over 50% in size
Method in brief: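 20 nM human CYP3A4 with 25 uM Luciferin-PPXE (at KM) in 200 mM KPO4, preincubated 10 min with compound; NADPH regeneration started a 60 min RT reaction. Luciferin detected by luminescence, normalized to 57 uM ketoconazole as full inhibition.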

[14] = qHTS Assay for Lipid Storage Modulators (AID 1519; calls by dose curve); conditions: Drosophila S3 cells, BODIPY lipid droplet/cell ratio, laser cytometry, cells loaded with oleic acid; for activity change, negative = inhibition: at 57.5 µM (top of the series)
Method in brief: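 Cells seeded at 5,000 per well were treated with compounds over a concentration series and loaded with oleic acid (400 uM, as added). Lipid droplet fluorescence (488 nm excitation, 500-530 nm channel) was read by laser-scanning cytometry and normalized to 20 uM Triacsin C.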

[15] = molecular target: Glucocorticoid receptor (Homo sapiens) (UniProt P04150); assay: GR-GFP Redistribution (AID 450;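 active = compounds whose dose series gives a full or clear partial fitted curve of increased nuclear translocation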; note: potency is the fitted concentration of half-maximal effect); conditions: U2OS GR-GFP nuclear translocation, laser cytometry, 2 h
[16] = molecular target: Mitogen-activated protein kinase 10 (Mus musculus) (UniProt Q61831); assay: JNK3 AlphaScreen Assay (AID 530; active = well fitted curve in either direction with a large enough effect, not every such curve was filed as active)
Method in brief: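 Compound titrations were preincubated 15 minutes at room temperature with substrate, antibody and pre-activated JNK3-containing HepG2 lysate. Reactions were started with 10 uM ATP and stopped with EDTA-containing bead buffer for AlphaScreen detection.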

[17] = molecular target: 3',5'-cyclic-AMP phosphodiesterase 4B (Homo sapiens) (UniProt Q07343); assay: qHTS Assay for Inhibitors of PDE-IV (AID 607; active = well fitted activation curve with a large enough effect in the main read-out, with a control signal flat, not every such curve was filed as active; note: % of control where 0% means no effect)
Method in brief: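 HEK293 ACTOne cells with CNG channel (1000/well), endogenous PDE4; membrane potential dye, compounds up to 22.9 uM final. Fluorescence Ex 535/Em 590; RO 20-1724 (100 uM final) as reference.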

[18] = molecular target: Ubiquitin carboxyl-terminal hydrolase 1 (Homo sapiens) (UniProt O94782); assay: Inhibitors of USP1/UAF1: Pilot qHTS (AID 504865); note: nearly all actives have a fitted effect of over 35% in size; note: potency is the fitted concentration of half-maximal effect
Method in brief: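 USP1/UAF1 complex at 1 nM preincubated 15 min at room temperature with compound, then Ub-Rho substrate added at 150 nM final. Fluorescence (480/540 nm) read kinetically in 50 mM HEPES pH 7.8, 0.5 mM EDTA, 1 mM TCEP, 0.1 mg/ml BSA, 0.01% Tween-20.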

[19] = molecular target: Dual specificity protein kinase CLK4 (Homo sapiens) (UniProt Q9HAZ1); assay: qHTS Assay for Inhibitors of CDC-like Kinase 4 (Kinase-Glo Assay) (AID 1770); note: nearly all actives have a fitted effect of over 65% in size; note: potency is the fitted concentration of half-maximal effect
Method in brief: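 25 nM Clk4 with 100 uM RS repeat peptide and 1 uM ATP (final) in Tris pH7.5, 10 mM MgCl2, 4.5 h at room temperature. Remaining ATP measured by Kinase-Glo luciferase luminescence.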

[20] = molecular target: Dual specificity protein kinase CLK4 (Homo sapiens) (UniProt Q9HAZ1); assay: qHTS Assay for Inhibitors of CDC-like Kinase 4 (ADP-FP Assay) (AID 1795);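 note: recombinant human CLK4 phosphorylating RS repeat peptide at 1 µM ATP; % is set by controls: 0 for no effect and ±100 for the full control effect; nearly all actives have a fitted effect of over 60% in size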
Method in brief: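 Recombinant Clk4 (6.25 nM) phosphorylated 100 uM RS repeat peptide with 1 uM ATP in 25 mM Tris pH 7.5, 10 mM MgCl2, 0.5 mM EGTA, 2.5 mM DTT, 0.01% Triton X-100 for 1 h. ADP was detected by Transcreener ADP2 competitive fluorescence polarization after 30 min at room temperature.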

[21] = measured here: cell count channel max response
[22] = measured here: lipid channel max response

Chain of 3',5'-cyclic-AMP phosphodiesterase 4B (Homo sapiens) (Q07343 whole entry, looked up): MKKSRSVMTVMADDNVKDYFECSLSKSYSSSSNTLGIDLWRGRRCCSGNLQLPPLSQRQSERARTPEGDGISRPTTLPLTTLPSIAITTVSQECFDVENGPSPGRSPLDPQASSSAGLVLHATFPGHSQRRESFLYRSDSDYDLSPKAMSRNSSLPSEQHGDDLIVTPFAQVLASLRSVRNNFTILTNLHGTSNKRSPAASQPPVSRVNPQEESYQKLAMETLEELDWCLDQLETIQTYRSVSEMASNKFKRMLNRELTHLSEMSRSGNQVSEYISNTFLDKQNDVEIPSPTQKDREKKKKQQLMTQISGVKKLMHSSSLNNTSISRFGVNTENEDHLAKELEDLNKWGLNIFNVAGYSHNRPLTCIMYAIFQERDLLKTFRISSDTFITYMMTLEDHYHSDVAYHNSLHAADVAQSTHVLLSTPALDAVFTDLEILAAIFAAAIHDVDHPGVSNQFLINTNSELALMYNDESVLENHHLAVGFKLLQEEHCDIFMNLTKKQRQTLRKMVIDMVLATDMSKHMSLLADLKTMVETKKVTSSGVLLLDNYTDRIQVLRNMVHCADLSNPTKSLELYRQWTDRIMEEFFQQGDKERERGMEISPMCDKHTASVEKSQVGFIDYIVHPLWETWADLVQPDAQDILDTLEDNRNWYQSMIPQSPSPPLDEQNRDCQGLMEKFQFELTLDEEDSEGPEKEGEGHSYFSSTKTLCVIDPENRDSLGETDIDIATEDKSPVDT
Chain of Cytochrome P450 1A2 (Homo sapiens) (P05177 whole entry, looked up): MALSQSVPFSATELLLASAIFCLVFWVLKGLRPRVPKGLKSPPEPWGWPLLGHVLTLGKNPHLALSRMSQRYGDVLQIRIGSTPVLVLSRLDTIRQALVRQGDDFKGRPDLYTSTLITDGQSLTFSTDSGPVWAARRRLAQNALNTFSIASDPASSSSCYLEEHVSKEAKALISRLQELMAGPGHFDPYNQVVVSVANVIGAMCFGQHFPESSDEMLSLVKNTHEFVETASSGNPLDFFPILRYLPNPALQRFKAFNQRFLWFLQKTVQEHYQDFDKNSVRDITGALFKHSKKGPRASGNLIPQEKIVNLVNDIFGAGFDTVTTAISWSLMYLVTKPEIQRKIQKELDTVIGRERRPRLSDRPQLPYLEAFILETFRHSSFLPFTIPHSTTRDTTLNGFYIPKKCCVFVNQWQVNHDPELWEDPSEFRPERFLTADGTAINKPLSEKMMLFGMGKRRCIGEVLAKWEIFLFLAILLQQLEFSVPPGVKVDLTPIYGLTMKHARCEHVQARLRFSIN
Chain of Rap guanine nucleotide exchange factor 4 (Homo sapiens) (Q8WZA2 whole entry, looked up): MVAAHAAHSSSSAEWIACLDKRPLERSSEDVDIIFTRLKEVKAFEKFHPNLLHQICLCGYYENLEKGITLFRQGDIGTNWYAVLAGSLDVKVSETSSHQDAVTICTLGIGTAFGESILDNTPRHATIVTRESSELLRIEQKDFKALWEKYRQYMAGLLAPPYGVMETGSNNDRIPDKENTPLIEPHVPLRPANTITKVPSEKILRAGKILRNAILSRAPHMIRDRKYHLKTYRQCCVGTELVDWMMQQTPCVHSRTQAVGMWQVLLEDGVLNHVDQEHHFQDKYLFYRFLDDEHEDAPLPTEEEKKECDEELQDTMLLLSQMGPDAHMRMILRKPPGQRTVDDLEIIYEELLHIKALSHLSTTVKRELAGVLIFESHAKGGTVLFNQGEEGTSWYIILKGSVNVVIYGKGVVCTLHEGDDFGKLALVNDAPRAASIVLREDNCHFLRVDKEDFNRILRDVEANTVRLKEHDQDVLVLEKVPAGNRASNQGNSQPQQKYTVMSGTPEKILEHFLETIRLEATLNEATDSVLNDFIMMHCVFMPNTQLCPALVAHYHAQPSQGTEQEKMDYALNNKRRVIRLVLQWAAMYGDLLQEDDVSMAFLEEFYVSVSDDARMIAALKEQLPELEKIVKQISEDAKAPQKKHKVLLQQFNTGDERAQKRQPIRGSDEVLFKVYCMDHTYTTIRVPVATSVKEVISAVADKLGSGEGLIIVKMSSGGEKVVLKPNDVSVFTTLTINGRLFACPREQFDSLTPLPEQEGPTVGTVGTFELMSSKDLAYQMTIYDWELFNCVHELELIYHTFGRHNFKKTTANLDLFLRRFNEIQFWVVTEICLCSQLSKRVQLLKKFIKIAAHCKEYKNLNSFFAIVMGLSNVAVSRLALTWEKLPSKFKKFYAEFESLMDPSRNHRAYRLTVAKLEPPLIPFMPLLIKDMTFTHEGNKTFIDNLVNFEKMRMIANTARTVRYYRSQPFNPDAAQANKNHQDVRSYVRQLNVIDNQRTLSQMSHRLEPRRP
Chain of Dual specificity protein kinase CLK4 (Homo sapiens) (Q9HAZ1 whole entry, looked up): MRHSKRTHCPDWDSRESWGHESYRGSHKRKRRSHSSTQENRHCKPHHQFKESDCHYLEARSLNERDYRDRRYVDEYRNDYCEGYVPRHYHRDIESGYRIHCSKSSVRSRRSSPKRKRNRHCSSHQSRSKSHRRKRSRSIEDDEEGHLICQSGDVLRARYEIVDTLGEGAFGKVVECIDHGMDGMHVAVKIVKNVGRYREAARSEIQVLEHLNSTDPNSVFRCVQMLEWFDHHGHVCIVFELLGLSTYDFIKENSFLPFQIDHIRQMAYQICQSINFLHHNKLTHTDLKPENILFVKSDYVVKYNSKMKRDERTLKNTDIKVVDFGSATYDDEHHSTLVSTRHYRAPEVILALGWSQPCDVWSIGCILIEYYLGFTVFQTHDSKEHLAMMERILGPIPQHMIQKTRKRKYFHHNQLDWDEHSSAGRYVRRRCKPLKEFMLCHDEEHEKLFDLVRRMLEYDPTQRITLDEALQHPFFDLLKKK
Chain of Glucocorticoid receptor (Homo sapiens) (P04150 whole entry, looked up, the tested form may be a part): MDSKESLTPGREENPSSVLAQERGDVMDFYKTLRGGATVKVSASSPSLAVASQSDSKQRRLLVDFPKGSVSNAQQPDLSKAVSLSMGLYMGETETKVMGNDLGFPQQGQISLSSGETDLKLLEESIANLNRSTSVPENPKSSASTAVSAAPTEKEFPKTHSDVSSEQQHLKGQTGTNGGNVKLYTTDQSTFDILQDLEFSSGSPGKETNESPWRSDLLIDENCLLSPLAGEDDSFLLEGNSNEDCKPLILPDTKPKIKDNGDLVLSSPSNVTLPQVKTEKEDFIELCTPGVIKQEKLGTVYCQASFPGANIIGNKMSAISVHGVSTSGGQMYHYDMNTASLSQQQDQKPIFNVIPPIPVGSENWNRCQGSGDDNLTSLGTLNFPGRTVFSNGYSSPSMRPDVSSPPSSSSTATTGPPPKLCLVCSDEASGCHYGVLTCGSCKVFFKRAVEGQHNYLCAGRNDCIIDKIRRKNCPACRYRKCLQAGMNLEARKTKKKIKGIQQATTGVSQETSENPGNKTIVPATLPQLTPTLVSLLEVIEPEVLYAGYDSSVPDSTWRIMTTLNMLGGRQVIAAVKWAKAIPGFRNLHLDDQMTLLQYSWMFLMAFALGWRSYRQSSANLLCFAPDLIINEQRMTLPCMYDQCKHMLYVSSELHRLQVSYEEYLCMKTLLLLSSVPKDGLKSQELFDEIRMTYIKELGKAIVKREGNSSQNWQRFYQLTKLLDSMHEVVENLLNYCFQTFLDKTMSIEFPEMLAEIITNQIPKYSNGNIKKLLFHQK
Chain of Rap guanine nucleotide exchange factor 3 (Homo sapiens) (O95398 whole entry, looked up): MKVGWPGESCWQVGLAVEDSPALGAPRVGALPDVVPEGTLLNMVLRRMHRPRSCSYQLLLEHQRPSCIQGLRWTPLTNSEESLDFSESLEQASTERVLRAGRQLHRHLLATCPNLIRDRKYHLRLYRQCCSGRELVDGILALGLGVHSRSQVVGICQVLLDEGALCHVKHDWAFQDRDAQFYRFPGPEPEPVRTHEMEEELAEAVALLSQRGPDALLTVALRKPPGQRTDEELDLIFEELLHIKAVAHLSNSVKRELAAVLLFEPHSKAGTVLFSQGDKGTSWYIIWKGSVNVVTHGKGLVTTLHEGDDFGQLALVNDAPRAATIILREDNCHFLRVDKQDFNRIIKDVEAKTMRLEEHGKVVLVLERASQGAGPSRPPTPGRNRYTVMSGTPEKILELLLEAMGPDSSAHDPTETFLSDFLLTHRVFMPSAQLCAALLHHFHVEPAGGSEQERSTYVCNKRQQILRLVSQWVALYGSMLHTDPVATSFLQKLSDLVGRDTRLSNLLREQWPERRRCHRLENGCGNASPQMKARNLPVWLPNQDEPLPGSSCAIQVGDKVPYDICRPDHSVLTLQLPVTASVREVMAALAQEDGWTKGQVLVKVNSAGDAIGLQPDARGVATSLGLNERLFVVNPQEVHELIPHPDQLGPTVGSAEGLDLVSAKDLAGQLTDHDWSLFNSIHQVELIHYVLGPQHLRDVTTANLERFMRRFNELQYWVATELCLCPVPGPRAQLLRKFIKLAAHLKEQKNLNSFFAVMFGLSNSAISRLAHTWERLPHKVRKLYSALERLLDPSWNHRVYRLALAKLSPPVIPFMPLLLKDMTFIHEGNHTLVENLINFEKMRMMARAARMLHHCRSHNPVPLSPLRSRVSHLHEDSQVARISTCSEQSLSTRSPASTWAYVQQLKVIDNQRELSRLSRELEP
Chain of Lysosomal acid glucosylceramidase (Homo sapiens) (P04062 whole entry, looked up): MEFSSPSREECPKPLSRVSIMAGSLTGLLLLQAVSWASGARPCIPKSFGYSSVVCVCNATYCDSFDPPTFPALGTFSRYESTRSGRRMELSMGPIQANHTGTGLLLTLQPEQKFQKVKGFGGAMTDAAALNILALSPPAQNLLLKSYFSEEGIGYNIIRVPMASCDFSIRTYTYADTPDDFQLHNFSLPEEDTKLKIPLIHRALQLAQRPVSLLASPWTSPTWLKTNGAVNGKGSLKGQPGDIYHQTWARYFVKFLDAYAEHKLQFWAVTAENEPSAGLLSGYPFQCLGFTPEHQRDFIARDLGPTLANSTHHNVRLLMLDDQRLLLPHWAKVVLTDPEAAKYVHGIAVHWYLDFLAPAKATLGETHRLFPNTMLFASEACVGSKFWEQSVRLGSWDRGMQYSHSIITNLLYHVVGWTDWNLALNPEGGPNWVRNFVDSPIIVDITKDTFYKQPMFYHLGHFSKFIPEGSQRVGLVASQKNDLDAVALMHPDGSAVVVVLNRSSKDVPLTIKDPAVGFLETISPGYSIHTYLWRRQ

Cn1cccc1C(=O)N1CCC2(CCCN(c3cccc(-c4ccccc4)c3)C2)CC1
active: Potency [3] 15.8 µM
inactive: Potency [1] > 11.4 µM | activity change, negative = inhibition [2] 7.29% | activity change, negative = inhibition [4] -13.3% | activity, negative = inhibition [5] 2.34% | Potency [6] > 46 µM | Potency [7] | outcome [8] | Potency [9] | Potency [10] | Potency [11] | Potency [12]

Cc1cc(OC(=O)c2c(C)cc(O)cc2O)cc(O)c1C(=O)O
13%: max response [14, 21]
inactive: Potency [7] | activity change, negative = inhibition [14] 8.43% | outcome [8]
23.1%: max response [14, 22]
active: Potency [13] 12.6 µM

COc1cccc(Nc2ncc3nc(-c4cc(F)cc(F)c4)c(=O)n(C4CC4)c3n2)c1
inactive: Potency [1] > 11.4 µM | activity change, negative = inhibition [2] -13.3% | activity, negative = inhibition [5] -7.32% | Potency [15] > 9.22 µM | Potency [6] > 46 µM | Potency [16] | Potency [17] | outcome [8] | Potency [9] | Potency [10] | Potency [11] | Potency [12]
active: Potency [3] 6.31 µM

O=C1C=C(O)c2ccccc2C1=O
-2.25%: max response [14, 22]
-0.646%: max response [14, 21]
inactive: Potency [7] | activity change, negative = inhibition [14] -2.81% | outcome [8]
active: Potency [18] 50.1 µM

N#CCCn1c(=O)c(-c2cccs2)nc2cnc(N3CCOCC3)nc21
inactive: Potency [1] > 11.4 µM | activity change, negative = inhibition [2] 3.31% | activity change, negative = inhibition [4] -28.6% | activity, negative = inhibition [5] 17.9% | Potency [15] > 9.22 µM | Potency [6] > 46 µM | Potency [16] | Potency [17] | Potency [19] | Potency [20] | outcome [8] | Potency [9] | Potency [10] | Potency [11] | Potency [12]

COc1ccc2[nH]cc(CCNc3nc(-c4cccc(C#N)c4)nc4ccccc34)c2c1
inactive: Potency [15] > 46 µM | Potency [6] > 46 µM | Potency [16] | Potency [17] | Potency [20] | Potency [18] | outcome [8] | Potency [9] | Potency [10] | Potency [11] | Potency [12]
active: Potency [19] 22.4 µM

O=C(c1cccc(F)c1)N1CCC2(CCCN(c3cccc(-c4ccccc4)c3)C2)CC1
inactive: Potency [1] > 11.4 µM | activity change, negative = inhibition [2] 11.6% | activity change, negative = inhibition [4] -6.68% | activity, negative = inhibition [5] 7.29% | Potency [6] > 46 µM | Potency [16] | Potency [17] | Potency [7] | outcome [8] | Potency [9] | Potency [10] | Potency [11] | Potency [12]
active: Potency [3] 15.8 µM

CS(=O)(=O)Nc1cccc(-c2ccc3ncnc(Nc4ccc(F)cc4)c3c2)c1
active: Potency [3] 0.794 µM | Potency [13] 7.94 µM
-14.7%: max response [14, 22]
inactive: activity, negative = inhibition [5] 4.21% | Potency [15] > 46 µM | Potency [6] > 46 µM | Potency [16] | Potency [7] | activity change, negative = inhibition [14] 2.96% | outcome [8]
-27.4%: max response [14, 21]
